# Experimental data reported in PubChem BioAssay.
# Several values for one entry are separate records, joined by “and”; a condition that tells them apart may be missing. Identical values can stand only once. For part of these data: Entries with a potency or affinity are not part of this list. Activity calls are given as the source filed them. Unless noted, how the calls were made is not given here.
# Assays:
# [1] = blockers of polyQ-driven CASP3 activation – cell-based (AID 1583); settings: polyglutamine-induced caspase-3 activation, cell assay; stronger effect = higher value;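 tested at 10 µM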
# [2] = yeast 75Q aggregation reduction – 75Q-TubU reporter (AID 1593); settings: Yeast 75Q polyglutamine aggregation reporter
# [3] = restoration of touch response, mutant HTT neurons – whole organism, C. elegans mechanosensory neurons, N-terminal huntingtin (AID 1599); settings: C. elegans polyQ-huntingtin mechanosensory neurons, stronger effect = higher value
# [4] = blockers of cytochrome c efflux from mitochondria – biochemical, purified mitochondria (AID 1603); settings: stronger effect = lower value;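 further: mouse liver mitochondria challenged with calcium chloride; signal normalized to the plate average as 100%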
# [5] = polyglutamine aggregate formation blockers (AID 1604); settings: polyglutamine-induced protein aggregation inhibition assay; stronger effect = higher value; tested at 2.5 µM
# [6] = glutamate transport activators, MN-1 cells, MN-1 cell line (AID 1612); settings: MN-1 motor neuron cells, stronger effect = higher value;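 further: tested at 1 µM final; 0% = mean of DMSO vehicle wells on each plate; positive means more glutamate uptake than control and negative means less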
# [7] = GFP-Q80 aggregate reduction, neuronal-like cells, cell-based, NGF-treated PC12, GFPQ80 (AID 1614); settings: PC12 NGF-treated GFP-polyQ80 inclusion reduction;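 further: lower means fewer inclusions and 0 means no inclusions at all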
# [8] = 75Q-TubH aggregate inhibition, S. cerevisiae, yeast (AID 1616); settings: S. cerevisiae 75Q-TubH polyglutamine aggregation suppression; stronger effect = higher value
# [9] = compounds altering circadian rhythm period length – cell-based, LOPAC library, luminescence reporter (AID 2774); settings: circadian reporter cells, at 7 µM, actives lie on both sides;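 further: values are relative to mean of DMSO wells on each plate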
# [10] = P. berghei load reduction in hepatocytes – cell-based, HepG2, luciferase luminescence, HepG2 viability, primary screen (AID 624349; in the data active means parasite load remaining mostly below about 12%, no sharp cut-off; inactive means mostly above about 10%;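 further: 100% = mean of DMSO negative control wells on the same plate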); settings: P. berghei liver stage in HepG2, luciferase luminescence, concentration not given here; parasite load remaining: stronger effect = lower value; viability: measured here: HepG2 viability without parasites
# [11] = molecular target: 6-phosphogluconate dehydrogenase, decarboxylating (Homo sapiens) (UniProt P52209); experiment: inhibition of human phosphogluconate dehydrogenase – biochemical, recombinant enzyme, NADPH absorbance, primary screen (AID 1159550;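 active means at least 20% inhibition of 6-phosphogluconate dehydrogenase activity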); settings: recombinant 6PGD, NADPH absorbance 341 nm; at 10 µM; stronger effect = higher value
# [12] = EMT-state selective cytotoxicity in co-culture – imaging, PC-3E GFP, TEM4-18 mCherry, primary screen (AID 1345086;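 active means compounds killing one labelled cell type while sparing the other, by normalised counts and ratio limits, not self-fluorescent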;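 on all read-outs here: cells exposed to compound for 72 h before imaging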;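 on red/green cell ratio (normalised): normalised mesenchymal count divided by normalised epithelial count so high means epithelial killing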); settings: PC-3E GFP / TEM4-18 mCherry co-culture, imaging cell counts, at 1 µM; for red/green cell ratio (normalised): actives lie on both sides, counts scaled to control wells, 1 = unselective
# [13] = viability loss with induced miR-34 in A549 – imaging, A549 dox-inducible miR-34, nuclei and caspase counts, primary screen (AID 1347080;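 active means compounds whose cell count with miR-34 switched on is under 0.7 times the count with it off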); settings: A549 miR-34 inducible, Hoechst nuclei count, 48 h
# [14] = blockers of cellular phospholipid synthesis – cell-based, LOPAC library, screen 4, primary screen (AID 1347384); settings: animal cells, phospholipid biosynthesis inhibition screen; at 10 µM
# [15] = MELAS cybrid and Rieske KO viability enhancers – cell-based, MELAS cybrids, Rieske KO mouse fibroblasts, CellTiter-Glo, primary screen (AID 1508586;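 active means mean z-score across replicates of 1.96 or higher in either the MELAS or the Rieske mutant cell line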;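 further: z relative to plate mean and SD of compound and empty wells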); settings: low glucose
# [16] = molecular target: NAD(+) hydrolase SARM1 (Homo sapiens) (UniProt Q6SZW1); experiment: blocking NAD cleavage by SARM1 SAM-TIR – cell lysate, NAD-Glo luminescence (AID 1508614;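 active means compound whose remaining NAD level is above about 45 nM, limit read from the data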); settings: SAM-TIR HEK293T lysate NADase, at 1 µM, stronger effect = higher value
# [17] = molecular target: Mitogen-activated protein kinase 7 (Homo sapiens) (UniProt Q13164); experiment: Gal4-ERK5 driven luciferase induction – cell-based, HTS, primary screen (AID 1508626;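 active means luciferase signal above three times the same-plate solvent-only control wells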;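 further: luciferase driven by Gal4-ERK5 fusion binding five Gal4 sites before minimal TATA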); settings: HeLa Gal4-ERK5 transactivation, 18 h, at 5 µM, stronger effect = higher value
# [18] = galactose survival enhancers in mitochondrial complex I cybrids – cell-based, galactose medium, ATP luminescence, primary screen (AID 1645843;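 active means z-score of at least 1.8 in each of two replicates, scored against plate mean and spread of sample wells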;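 further: positive z means more ATP and so rescue of galactose-driven cybrid death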); settings: complex I mutant cybrid cells, 72 h, stronger effect = higher value
# [19] = compounds altering viability of human ES cells (AID 493140); settings: human embryonic stem cell survival screen; stronger effect = higher value;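 further: cells exposed to compounds for four days before counting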
# [20] = measured here: epithelial PC-3E GFP cell survival
# [21] = measured here: mesenchymal TEM4-18 mCherry cell survival
# [22] = stronger effect = lower value, cell number ratio, induced over uninduced
# [23] = measured here: relative caspase fold change +Dox/-Dox
# [24] = measured here: total cells with miR-34 induction, stronger effect = lower value
# [25] = measured here: total cells without miR-34 induction
# [26] = MELAS cybrid survival, CellTiter-Glo 48 h, stronger effect = higher value
# [27] = Rieske KO mouse fibroblast survival, CellTiter-Glo 72 h
# Mitogen-activated protein kinase 7 (Homo sapiens), sequence (Q13164 whole entry, looked up, the tested form may be a part): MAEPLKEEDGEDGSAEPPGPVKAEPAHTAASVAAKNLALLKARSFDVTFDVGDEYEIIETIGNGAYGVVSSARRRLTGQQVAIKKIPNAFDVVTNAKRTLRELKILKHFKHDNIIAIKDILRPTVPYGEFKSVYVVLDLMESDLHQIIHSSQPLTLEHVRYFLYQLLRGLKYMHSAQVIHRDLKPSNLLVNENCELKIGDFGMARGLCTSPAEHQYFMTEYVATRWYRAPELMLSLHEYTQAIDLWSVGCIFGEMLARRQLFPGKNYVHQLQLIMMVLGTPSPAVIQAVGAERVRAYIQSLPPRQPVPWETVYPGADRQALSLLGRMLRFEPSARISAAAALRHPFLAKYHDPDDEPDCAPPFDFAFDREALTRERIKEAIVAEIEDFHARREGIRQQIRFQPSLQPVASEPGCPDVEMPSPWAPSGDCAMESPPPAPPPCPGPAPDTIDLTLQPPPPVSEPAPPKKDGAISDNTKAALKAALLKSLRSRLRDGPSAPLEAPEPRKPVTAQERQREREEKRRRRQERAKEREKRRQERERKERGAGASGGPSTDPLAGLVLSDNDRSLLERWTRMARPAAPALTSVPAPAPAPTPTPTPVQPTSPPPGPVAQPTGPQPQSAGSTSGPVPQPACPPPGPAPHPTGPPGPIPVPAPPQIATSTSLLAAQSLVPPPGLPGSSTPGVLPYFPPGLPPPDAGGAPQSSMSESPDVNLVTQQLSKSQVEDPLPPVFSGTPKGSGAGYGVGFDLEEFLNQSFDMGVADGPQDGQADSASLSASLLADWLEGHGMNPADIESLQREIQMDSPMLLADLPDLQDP
# 6-phosphogluconate dehydrogenase, decarboxylating (Homo sapiens), sequence (P52209 whole entry, looked up): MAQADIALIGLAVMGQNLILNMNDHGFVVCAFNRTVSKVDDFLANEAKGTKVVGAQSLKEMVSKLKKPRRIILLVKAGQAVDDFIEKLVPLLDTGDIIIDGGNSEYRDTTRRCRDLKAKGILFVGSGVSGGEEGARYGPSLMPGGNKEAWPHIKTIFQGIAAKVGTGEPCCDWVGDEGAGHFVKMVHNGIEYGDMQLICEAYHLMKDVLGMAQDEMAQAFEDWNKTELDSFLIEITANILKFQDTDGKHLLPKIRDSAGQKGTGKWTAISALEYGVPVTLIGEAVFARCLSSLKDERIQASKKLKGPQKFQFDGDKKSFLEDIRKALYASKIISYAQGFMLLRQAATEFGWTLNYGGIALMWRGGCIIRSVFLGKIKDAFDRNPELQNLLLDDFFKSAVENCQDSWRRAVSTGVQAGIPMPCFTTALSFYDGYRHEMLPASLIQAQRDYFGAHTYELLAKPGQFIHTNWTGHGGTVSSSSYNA
# NAD(+) hydrolase SARM1 (Homo sapiens), sequence (Q6SZW1 whole entry, looked up, the tested form may be a part): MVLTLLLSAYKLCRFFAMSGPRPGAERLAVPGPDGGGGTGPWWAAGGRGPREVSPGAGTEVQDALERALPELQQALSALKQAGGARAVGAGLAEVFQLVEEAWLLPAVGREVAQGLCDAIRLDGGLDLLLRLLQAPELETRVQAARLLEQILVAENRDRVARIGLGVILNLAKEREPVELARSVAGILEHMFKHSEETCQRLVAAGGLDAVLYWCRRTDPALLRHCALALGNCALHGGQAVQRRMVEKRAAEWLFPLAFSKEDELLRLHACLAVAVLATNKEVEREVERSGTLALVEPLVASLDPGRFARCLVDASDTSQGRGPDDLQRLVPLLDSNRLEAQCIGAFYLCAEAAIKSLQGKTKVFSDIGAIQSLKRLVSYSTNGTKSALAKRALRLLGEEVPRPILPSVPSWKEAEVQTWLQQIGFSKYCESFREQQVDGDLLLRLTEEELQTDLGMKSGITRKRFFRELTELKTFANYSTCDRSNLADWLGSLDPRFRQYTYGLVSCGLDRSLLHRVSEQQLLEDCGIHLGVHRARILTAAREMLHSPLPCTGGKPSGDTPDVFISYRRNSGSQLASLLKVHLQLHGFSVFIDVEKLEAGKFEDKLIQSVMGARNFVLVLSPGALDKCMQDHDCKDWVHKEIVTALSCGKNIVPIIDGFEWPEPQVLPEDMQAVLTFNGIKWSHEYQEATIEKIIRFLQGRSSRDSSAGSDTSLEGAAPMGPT
structure (smiles),measurement,setting,value
C[N+](C)(C)CCO,inhibition,[1],2.29%
same,score,[2],1.21
same,rescue above control,[3],0.45
same,cytochrome c release ratio,[4],1.11
same,inhibition of aggregation,[5],51.5%
same,glutamate uptake change,[6],11.9%
same,inclusion score,[7],2
same,aggregation suppression score,[8],1.39
same,period change,[9],-0.015 h (inactive)
same,parasite load remaining,[10],151% (inactive) and 49.7% (inactive)
same,viability,[10],89.2% and 117%
same,inhibition,[11],2.82% (inactive)
same,red/green cell ratio (normalised),[12],1.11 (inactive)
same,normalised cell number,[12]; [20],1.16
same,normalised cell number,[12]; [21],1.3
same,fold change,[13]; [22],1.01 (inactive) and 0.882 (inactive) and 0.829 (inactive)
same,fold change,[13]; [23],2.28 and 1.39 and 4.39
same,cell count,[13]; [24],9630 and 8510 and 11000
same,cell count,[13]; [25],9520 and 9640 and 13300
same,outcome,[14],inactive
same,z-score,[15]; [26],-0.228 (inactive)
same,z-score,[15]; [27],-0.171
same,remaining NAD,[16],10 nM (inactive)
same,luciferase signal,[17],200 AU (inactive)
same,z-score,[18],0.51 (inactive)
CN1C2CCC1CC(OC(=O)C(CO)c1ccccc1)C2 (stereo not given),inhibition,[1],-7.62%
same,score,[2],1.48
same,rescue above control,[3],-4.85
same,cytochrome c release ratio,[4],1.14
same,inhibition of aggregation,[5],83.1%
same,glutamate uptake change,[6],7.04%
same,inclusion score,[7],2
same,aggregation suppression score,[8],1.57
same,period change,[9],0.005 hour (inactive) and 0.075 hour (inactive)
same,survival,[19],7.25 (inactive)
same,inhibition,[11],-2.64% (inactive)
same,red/green cell ratio (normalised),[12],1.05 (inactive)
same,normalised cell number,[12]; [20],0.95
same,normalised cell number,[12]; [21],1
same,outcome,[14],inactive
same,z-score,[15]; [26],-0.14 (inactive)
same,z-score,[15]; [27],-0.261
same,z-score,[18],0.025 (inactive) and 0.13 (inactive)
COc1cc2c(cc1OC)[C@@H]1C(=O)c3ccc4c(c3O[C@@H]1CO2)C=CC(C)(C)O4,inhibition,[11],-0.416% (inactive)
same,red/green cell ratio (normalised),[12],0.71 (inactive)
same,normalised cell number,[12]; [20],0.9
same,normalised cell number,[12]; [21],0.64
same,luciferase signal,[17],44 AU (inactive)
CCCc1nn(C)c2c(=O)[nH]c(-c3cc(S(=O)(=O)N4CCN(C)CC4)ccc3OCC)nc12,parasite load remaining,[10],94.8% (inactive) and 65.8% (inactive) and 48% (inactive)
same,viability,[10],89.3% and 101% and 108%
same,inhibition,[11],6.7% (inactive)
same,red/green cell ratio (normalised),[12],0.98 (inactive)
same,normalised cell number,[12]; [20],1.05
same,normalised cell number,[12]; [21],1.03
same,cell count,[13]; [24],10500 and 7310 and 9670
same,outcome,[14],inactive
same,z-score,[15]; [26],-0.38 (inactive) and -0.0288 (inactive) and 1.25 (inactive)
same,z-score,[15]; [27],-0.0156 and 0.388 and 1.37
same,remaining NAD,[16],10 nM (inactive)
same,luciferase signal,[17],60 AU (inactive)
same,z-score,[18],0.235 (inactive) and 0.33 (inactive)
O=c1c(O)c(-c2ccc(O)cc2O)oc2cc(O)cc(O)c12,inhibition,[1],-17.6%
same,score,[2],1.66
same,rescue above control,[3],-6.82
same,cytochrome c release ratio,[4],0.57
same,inhibition of aggregation,[5],49%
same,glutamate uptake change,[6],-11.3%
same,inclusion score,[7],2
same,aggregation suppression score,[8],0.872
same,period change,[9],0.015 h (inactive)
same,parasite load remaining,[10],81.2% (inactive)
same,viability,[10],66.9%
same,inhibition,[11],-23.3% (inactive)
same,red/green cell ratio (normalised),[12],0.97 (inactive)
same,normalised cell number,[12]; [20],1.01
same,normalised cell number,[12]; [21],0.98
same,fold change,[13]; [22],1.04 (inactive) and 0.943 (inactive)
same,fold change,[13]; [23],0.926 and 0.734
same,cell count,[13]; [24],11400 and 9750
same,cell count,[13]; [25],11000 and 10300
same,outcome,[14],inactive
same,z-score,[15]; [26],-0.297 (inactive)
same,z-score,[15]; [27],0.729
same,luciferase signal,[17],32 AU (inactive)
same,z-score,[18],0.495 (inactive)
CN(C)CCN(Cc1cccs1)c1ccccn1,inhibition,[1],23.7%
same,score,[2],1.21
same,rescue above control,[3],-13.2
same,cytochrome c release ratio,[4],0.66
same,inhibition of aggregation,[5],81.4%
same,glutamate uptake change,[6],-6.5%
same,inclusion score,[7],2
same,aggregation suppression score,[8],1.19
same,period change,[9],0.21 h (inactive)
same,survival,[19],13.8 (inactive)
same,inhibition,[11],15.9% (inactive)
same,red/green cell ratio (normalised),[12],1.12 (inactive)
same,normalised cell number,[12]; [20],1.1
same,normalised cell number,[12]; [21],1.22
same,fold change,[13]; [22],1.16 (inactive) and 0.855 (inactive) and 0.861 (inactive)
same,fold change,[13]; [23],0.908 and 1.23 and 2.97
same,cell count,[13]; [24],11200 and 8440 and 11600
same,cell count,[13]; [25],9630 and 9870 and 13500
same,outcome,[14],inactive
same,z-score,[15]; [26],0.365 (inactive)
same,z-score,[15]; [27],-0.164
same,remaining NAD,[16],10 nM (inactive)
same,luciferase signal,[17],36 AU (inactive)
same,z-score,[18],0.215 (inactive)
COc1ccc(C(C)=O)c(O)c1,inhibition,[11],10.4% (inactive)
same,red/green cell ratio (normalised),[12],0.98 (inactive)
same,normalised cell number,[12]; [20],0.95
same,normalised cell number,[12]; [21],0.94
same,fold change,[13]; [22],0.902 (inactive)
same,fold change,[13]; [23],0.777
same,cell count,[13]; [24],9270
same,cell count,[13]; [25],10300
same,z-score,[15]; [26],-0.383 (inactive)
same,z-score,[15]; [27],0.53
same,luciferase signal,[17],24 AU (inactive)
O=C(O)/C=C/c1ccc(O)c(O)c1,period change,[9],0.055 h (inactive)
same,inhibition,[11],7.04% (inactive)
same,red/green cell ratio (normalised),[12],1.06 (inactive)
same,normalised cell number,[12]; [20],1
same,normalised cell number,[12]; [21],1.06
same,fold change,[13]; [22],0.967 (inactive) and 0.99 (inactive)
same,fold change,[13]; [23],2.48 and 1.11
same,cell count,[13]; [24],10100 and 5830
same,cell count,[13]; [25],10400 and 5890
same,outcome,[14],inactive
same,luciferase signal,[17],32 AU (inactive)
same,z-score,[18],-0.81 (inactive)
O=C(CCc1ccc(O)cc1)c1c(O)cc(O)cc1O[C@@H]1O[C@H](CO)[C@@H](O)[C@H](O)[C@H]1O,parasite load remaining,[10],28.4% (inactive)
same,viability,[10],69.5%
same,inhibition,[11],5.05% (inactive)
same,red/green cell ratio (normalised),[12],1 (inactive)
same,normalised cell number,[12]; [20],0.89
same,normalised cell number,[12]; [21],0.89
same,fold change,[13]; [22],0.867 (inactive)
same,fold change,[13]; [23],1.41
same,cell count,[13]; [24],9120
same,cell count,[13]; [25],10500
same,z-score,[15]; [26],-0.633 (inactive)
same,z-score,[15]; [27],-1.43
same,luciferase signal,[17],28 AU (inactive)
same,z-score,[18],-0.075 (inactive)
O=C(/C=C/C=C/c1ccc2c(c1)OCO2)N1CCCCC1,inhibition,[1],-11.5%
same,score,[2],0.85
same,rescue above control,[3],3.18
same,cytochrome c release ratio,[4],0.68
same,inhibition of aggregation,[5],51%
same,glutamate uptake change,[6],10.6%
same,inclusion score,[7],2
same,aggregation suppression score,[8],0.367
same,survival,[19],6.58 (inactive)
same,inhibition,[11],0.86% (inactive)
same,red/green cell ratio (normalised),[12],0.95 (inactive)
same,normalised cell number,[12]; [20],1.26
same,normalised cell number,[12]; [21],1.2
same,fold change,[13]; [22],0.898 (inactive) and 0.941 (inactive)
same,fold change,[13]; [23],1.07 and 2.41
same,cell count,[13]; [24],7720 and 10400
same,cell count,[13]; [25],8590 and 11100
same,remaining NAD,[16],10 nM (inactive)
same,luciferase signal,[17],80 AU (inactive)
